Sfp PPTase inh: inhibitors of Bacillus subtilis Sfp phosphopantetheinyl transferase; Q9F4F7; Biochemical Sfp PPTase activity, qHTS; Potency, µM, for inactives: largest response in the series, negative = inhibition, actives largely listed as inhibitors; 310,000 compounds, 3.5% hits; AID 1490;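 also: the enzyme is Sfp with the accession as filed and its product quenches rhodamine fluorescence; 0% = enzyme reaction without inhibitor and -100% = no enzyme wells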
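Fluorescence-quenching assay: 15 nM Sfp-PPTase preincubated 15 min at room temperature with compound, then 5 uM rhodamine-CoA and 12.5 uM BHQ-2-labelled YbbR peptide added. Fluorescence (ex 525/em 598 nm) read at start and after 30 min; difference gives rate.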
L3MBTL1 block: L3MBTL1 (human) inhibition; Q9Y468; AlphaScreen L3MBTL1–H3K9me1 peptide binding; Potency, µM (series often up to 57.1 µM), for the others: at the top dose activity, negative = inhibition, hits mostly inhibitors; 230,000 compounds, 0.66% hits; also: % is scaled to controls: 0 for no effect and ±100 for the full control effect; nearly all actives have a fitted effect of over 60% in size
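L3MBTL1 50 nM + b-AHA-H3(1-15)K9me1 75 nM, 30 min RT; compound added, 30 min RT; streptavidin donor/Ni-chelate acceptor beads 10 ug/mL each final, 30 min RT dark; AlphaScreen read.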
G9a block: inhibitors of human histone lysine methyltransferase G9a. G9a H3K9 monomethylation, AlphaScreen, 2 h. Potency, µM (top dose mostly 102 µM), inactives show at the top dose activity, negative = inhibition, most hits filed as inhibitors. 350,000 compounds, 8.8% hits. AID 504332; also: % is scaled to controls: 0 for no effect and ±100 for the full control effect; nearly all actives have a fitted effect of over 75% in size
Target sequence (Q96KQ7 913-1193 limits assumed): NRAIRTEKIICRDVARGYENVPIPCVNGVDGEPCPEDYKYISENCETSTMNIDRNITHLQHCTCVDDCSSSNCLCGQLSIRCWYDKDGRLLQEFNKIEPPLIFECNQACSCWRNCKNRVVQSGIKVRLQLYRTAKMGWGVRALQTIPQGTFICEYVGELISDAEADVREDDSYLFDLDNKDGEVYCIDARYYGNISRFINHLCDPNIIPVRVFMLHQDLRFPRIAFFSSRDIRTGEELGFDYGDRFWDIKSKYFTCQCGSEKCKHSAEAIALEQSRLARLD
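G9a (20 nM) was preincubated 15 min with compound, then reacted 2 h at room temperature with 500 nM biotin-H3K9 peptide and 20 µM SAM. Monomethyl-H3K9 detected by AlphaScreen using anti-H3K9me1 antibody.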
JMJD2A Tudor inh: JMJD2A Tudor domain (human) inhibition; AID 504339; Potency, µM (titrated, usually from 114 µM), without a hit: at the highest dose activity change, negative = inhibition, actives largely listed as inhibitors; O75164; 390,000 compounds, 4.4% hits; AlphaScreen JMJD2A-Tudor / H3K4me3 peptide binding; also: % is scaled to controls: 0 for no effect and ±100 for the full control effect; nearly all actives have a fitted effect of over 50% in size
BAZ2B block: BAZ2B (human) inhibition; AlphaScreen BAZ2B-H3K14Ac peptide displacement; 360,000 compounds, 4.4% hits; Potency, µM (titrated, usually from 114 µM), for inactives: top-dose activity change, negative = inhibition, most hits filed as inhibitors; Q9UIF8; AID 504333; also: % is scaled to controls: 0 for no effect and ±100 for the full control effect; nearly all actives have a fitted effect of over 60% in size
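Multi-concentration screen (max 110 uM) measuring displacement of acetylated histone H3 peptide from BAZ2B by AlphaScreen, using 50 nM protein, 50 nM peptide and 10 ug/mL streptavidin donor plus Ni-chelate acceptor beads.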
HP1b chromo inh: HP1-beta chromodomain-methylated histone interaction inhibition | AlphaScreen HP1-beta / biotin-H3K9me3 peptide binding | Potency, µM (series often up to 114 µM), for the others: at the highest dose activity change, negative = inhibition, hits mostly inhibitors | 390,000 compounds, 0.56% hits; also: nearly all actives have a fitted effect of over 70% in size
Target sequence (P83916 whole entry, looked up): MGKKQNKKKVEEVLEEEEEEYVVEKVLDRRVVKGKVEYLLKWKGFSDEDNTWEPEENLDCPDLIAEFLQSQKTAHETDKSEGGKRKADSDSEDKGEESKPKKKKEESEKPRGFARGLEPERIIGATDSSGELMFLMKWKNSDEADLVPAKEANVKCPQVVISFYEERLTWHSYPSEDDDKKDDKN
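AlphaScreen: HP1-beta (50 nM) preformed 30 min with biotin-H3(1-18)K9me3 peptide (50 nM) in PBS pH 7.4, 0.01% Tween-20. Compound added for 30 min at RT, then streptavidin donor/nickel chelate acceptor beads (10 ug/mL) for 30 min.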
Starred values were filed as active, the others as inactive; ? = inconclusive; · = no result shown; ! = not confirmed by another sample; [ ] = another dose, or the depositor's remark. In the library only some 12% were active in any assay of this set; here they are far more common. Calls follow the shape of the dose curve; as a rule, active = well fitted curve in the direction sought with a large enough effect; inconclusive = small, poorly fitted or top-dose-only effect, or another doubt; inactive = no such curve, though single readings can be large; an effect the other way counts as inactive or inconclusive. Potency is read from the fitted curve at half-maximal effect.

SMILES	Sfp PPTase inh	L3MBTL1 block	G9a block	JMJD2A Tudor inh	BAZ2B block	HP1b chromo inh
FC(F)(F)c1cnc(Nc2ccc(N3CCOCC3)cc2)c(Cl)c1	-2%	-24%	22µM*	?	35µM*	?
COc1cc(C(=O)NCc2nnc(SCC(=O)c3ccccc3)o2)cc(OC)c1OC	-2%	·	40µM*	12%	-10%	28%
CCCc1ccc(C2C3=C(CC(C)(C)CC3=O)NC3=C2C(=O)c2ccccc23)cc1 (stereo unspecified)	-12%	-29%	35µM*	?	25µM*	-37%
COc1c(CC=C(C)C)cc(C2CC(=O)c3c(O)cc(O)cc3O2)cc1CC=C(C)C (stereo unspecified)	11%	·	18%[59 µM]	?	-8%	-5%
CCN(CC)CCCN(Cc1cc2cc3c(cc2[nH]c1=O)OCO3)C(=S)Nc1ccc(OC)cc1	7%	1%	·	-27%	-8%	4%
Cc1ccc(Sc2cncc3sc(C(N)=O)cc23)cc1	11%	·	·	·	·	·
O=C(Nc1ccn([C@H]2CC[C@@H](CO)O2)c(=O)n1)c1ccccc1	12%	9%	4%[59 µM]	-9%	0%	49%
CCOC(=O)/C=c1/s/c(=C/c2ccccc2OC)c(=O)n1CC(=O)N1CCOCC1	·	·	·	-21%	·	38%
COc1ccc(-n2c(-c3cc(-c4ccccc4)sc3N)n[nH]c2=S)cc1	-20%	·	1%	-15%	-17%	36%
COc1ccc(CCNc2oc(COc3ccccc3F)nc2C#N)cc1OC	1%	-10%	45µM*	-27%[11.4 µM]	?	?
CCc1nnc(SC(CC)C(=O)NCCOC)c2cc3occc3n12 (stereo unspecified)	·	·	-33%[59 µM]	-2%	-28%	23%
Cc1ccnc(NC(=O)Cc2ccc([N+](=O)[O-])cc2)c1	14%	2%	·	-3%	50µM*	33%
C=CCn1c(-c2cc3cccc(OC)c3o2)n[nH]c1=S	-11%	-1%	6.3µM*	40µM*	?	29%
C=CCn1c(CNS(=O)(=O)c2ccc(F)cc2)n[nH]c1=S	-15%	·	23%[12.7 µM]	13µM*	-3%	51%
CN1/C(=C\C=O)C(C)(C)c2ccccc21	19%	-4%	4%	-21%	·	11%
O=C(CN(Cc1ccc(F)cc1)C(=O)CNS(=O)(=O)c1ccc(Cl)cc1)NCC1CCCO1 (stereo unspecified)	1%	·	-12%	-17%	6%	-6%
COc1ccc(O)c(C(=O)/C=C/c2cc3ccccc3o2)c1	12%	·	?	28µM*	11µM*	3.5µM*
COc1ccc(C(=O)c2ccc(CC#N)s2)cc1	0%	-11%	?	79µM*	?	-11%
COc1ccccc1-c1sc2ccccc2c1-c1ccc2c(c1)OCO2	0%	4%	4%	27%	6%	50%
COc1cccc(C2C3=C(Nc4[nH]n(-c5ccccc5)c(=O)c42)c2ccccc2C3=O)c1 (stereo unspecified)	-21%	-14%	10µM*	·	?	·
O=C(CSc1nc2ccccc2o1)N/N=C/c1ccccc1	-2%	6%	-40%[59 µM]	9%[57.1 µM]	-18%	55%
CC(=O)c1ccc2c(c1)C1C=CCC1C(C(=O)O)N2 (stereo unspecified)	-20%	1.3µM*	-174%[12.7 µM]	6.3µM*	6.3µM*	20µM*
Cc1cccc(C)c1-n1c(C)cc(/C=N\NC(=O)CC(=O)NC2CCCCC2)c1C	-6%	-13%	-4%[59 µM]	?	50µM*	?
COc1ccc(NC(=O)CSc2nncn3c2cc2oc(C)cc23)cc1OC	·	·	-4%[59 µM]	-15%	2%	28%
CCN1/C(=C2\C(=O)N(C)C(=S)N2C)C=Cc2ccccc21	-6%	-13%	10µM*	-35%	50µM*	?
SMILES	Sfp PPTase inh	L3MBTL1 block	G9a block	JMJD2A Tudor inh	BAZ2B block	HP1b chromo inh
O=C(CN1C(=O)NC(CCc2ccccc2)C1=O)Nc1ccccc1C(F)(F)F (stereo unspecified)	·	4%	·	-10%	·	14%
O=C(NC1CCCCC1)N1CCN(Cc2nc3ccccc3c(=O)[nH]2)CC1	·	·	·	10µM*	·	25%
CN(c1ccccc1)S(=O)(=O)c1cccc(C(=O)Nc2ncn[nH]2)c1	2%	·	24%	?	?	47%
CCN(CC)C(=O)[C@H]1C[C@H](CC(=O)NC/C=C(\C)CCC=C(C)C)C(=O)N2CCc3c([nH]c4cc(CCC(=O)N(C)C)ccc34)[C@]12C	·	?	·	-31%	·	2%
Nc1nc(CSC(=S)N2CCN(c3ccccc3)CC2)nc(Nc2ccc(F)cc2)n1	11%	-14%	?	56µM*	?	?
COc1ccccc1N1CC(C(=O)OCc2nc(N)nc(Nc3ccccc3)n2)CC1=O (stereo unspecified)	·	7%	?	-22%	1%	27%
CCCCCCCC/C=C\CCCCCCCC(=O)O	19%	·	28%[59 µM]	89µM*	-23%	86%
C=CCNc1sc(C(=O)c2ccccc2)c(N)c1-c1nc2ccccc2s1	20µM*	?	22µM*	?	?	25µM*
CC(=S)c1c(C)cc2cc(C)ccn12	?	?	?	25µM*	10µM*	22µM*
CC(C)(C)n1nnnc1C(c1ccccc1)N1CCc2ccccc2C1 (stereo unspecified)	4%	2%	?	-6%	10%	18%
COC(=O)c1ccc(NC(=O)CC2C(=O)N(c3cccc(OC)c3)C(=O)N2Cc2ccco2)cc1 (stereo unspecified)	·	·	?	-31%	-12%	-6%
COc1ccc(OC)c(C2NC(=O)N(C)C(C)=C2C(=O)OCc2ccccc2)c1 (stereo unspecified)	5%	-14%	1%	-32%	?	3%
CSc1ccccc1OCc1cc(C(=O)N2CCN(c3ncccn3)CC2)no1	?	·	56µM*	?	-27%	8%
O=C(OCC1OC(n2cc(Br)c(=O)[nH]c2=O)C(Br)C1O)c1ccccc1 (stereo unspecified)	10%	·	-12%	2%	8%	37%
CN(C)c1ccc(CNC(=O)CCNS(=O)(=O)c2cc(Br)cnc2N)cc1	-1%	·	35µM*	32µM*	-32%	0%
COc1cccc(NC(=O)CN(C)C(C)C(=O)N2CCCCC2)c1 (stereo unspecified)	·	-4%	·	0.32µM*	·	?
CNC(=O)c1c(C)[nH]c(=S)c(C#N)c1-c1ccco1	8.9µM*	14%	·	18µM*	?	?
COc1cccc(-c2csc(N3CCN(C(=S)Nc4ccccc4)CC3)n2)c1	1%	-2%	12%[0.501 µM]	-7%	-8%	15%
CN(C)CCCN(C(=O)CCOc1ccccc1)c1nc2ccc(F)cc2s1	-21%	·	28µM*	-24%	·	17%
O=S(=O)(NCc1cccnc1)c1cccc2nsnc12	9%	-3%	32µM*	-9%	5%	11%
